Eight molecules from PubChem BioAssay (EPA / NIEHS) can be followed below.

Records with an inconclusive call do not appear. Active and inactive are the calls of the source. Rule for the calls: active = hit-call score of the fitted dose curve at least 0.9, where 1 is the maximum; inconclusive = response in the unintended direction; inactive = score below 0.9.

Chain of human Colony Stimulating Factor 1 Receptor (CSF1R), CSF1R (gene 1436) (P07333 whole entry, looked up): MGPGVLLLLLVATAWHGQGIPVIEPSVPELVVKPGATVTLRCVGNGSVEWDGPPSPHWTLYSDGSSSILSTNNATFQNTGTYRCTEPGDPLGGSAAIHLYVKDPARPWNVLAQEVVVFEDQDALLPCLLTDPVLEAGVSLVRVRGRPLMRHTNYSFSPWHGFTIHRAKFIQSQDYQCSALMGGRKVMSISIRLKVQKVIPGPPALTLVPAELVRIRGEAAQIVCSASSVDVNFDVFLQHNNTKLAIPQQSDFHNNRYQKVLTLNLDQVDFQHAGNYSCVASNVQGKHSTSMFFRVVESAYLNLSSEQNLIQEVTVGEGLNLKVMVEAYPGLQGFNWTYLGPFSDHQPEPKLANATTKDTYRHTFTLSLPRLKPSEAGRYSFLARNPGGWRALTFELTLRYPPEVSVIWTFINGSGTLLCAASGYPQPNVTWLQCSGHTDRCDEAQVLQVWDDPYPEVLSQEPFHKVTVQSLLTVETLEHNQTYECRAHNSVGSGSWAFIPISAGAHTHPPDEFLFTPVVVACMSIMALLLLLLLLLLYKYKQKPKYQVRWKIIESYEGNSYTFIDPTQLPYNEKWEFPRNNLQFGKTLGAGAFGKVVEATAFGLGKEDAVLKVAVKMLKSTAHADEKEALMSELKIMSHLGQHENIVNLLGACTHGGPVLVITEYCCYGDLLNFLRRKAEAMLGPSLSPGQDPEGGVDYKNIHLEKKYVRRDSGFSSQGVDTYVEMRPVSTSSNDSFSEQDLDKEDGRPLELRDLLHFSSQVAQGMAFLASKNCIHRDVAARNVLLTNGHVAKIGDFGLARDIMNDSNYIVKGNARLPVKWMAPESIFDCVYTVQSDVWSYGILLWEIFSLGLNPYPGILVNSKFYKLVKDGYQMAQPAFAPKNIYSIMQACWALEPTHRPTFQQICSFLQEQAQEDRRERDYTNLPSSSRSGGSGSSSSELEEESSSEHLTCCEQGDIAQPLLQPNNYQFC

The target of the first experiment is human Colony Stimulating Factor 1 Receptor (CSF1R), CSF1R (gene 1436) (UniProt P07333). The experiment is described as follows: NVS_ENZ_hCSF1R: NovaScreen (NVS) Enzymatic Assay for human Colony Stimulating Factor 1 Receptor (CSF1R) (AID 2283150). The gist of the method:
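Compounds screened in duplicate at 25 uM, then concentration-response (top 50 uM) for those passing threshold such as 30% inhibition; recombinant CSF1R activity measured 1 h post-dosing via fluorescent substrate/product mobility-shift separation, loss of signal versus DMSO.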
Consider `O=C(O)C(F)(F)C(F)(F)C(F)(F)C(F)(F)C(F)(F)C(F)(F)C(F)(F)C(F)(F)F`, for which the outcome was inactive.

Take `ClC1=C(Cl)[C@]2(Cl)[C@@H]3[C@@H]4C[C@@H]([C@H]5O[C@@H]45)[C@@H]3[C@@]1(Cl)C2(Cl)Cl`: the molecule was classed as inactive.

`Oc1ccc(C(c2ccc(O)cc2)(C(F)(F)F)C(F)(F)F)cc1`: the molecule was classed as inactive.

For the molecule `CCCN(CCC)N=O`, the result was inactive.

For the molecule `C1CC2OC2CC1C1CO1` (stereo not given), the result was inactive.

For the molecule `CC1=C2C[C@H]3[C@@H](CC=C4C[C@@H](O)CC[C@@]43C)[C@@H]2CC[C@]12O[C@@H]1C[C@H](C)CN[C@H]1[C@H]2C`, the molecule was classed as inactive.

As for `O=S(=O)(O)C(F)(F)C(F)(F)C(F)(F)C(F)(F)C(F)(F)C(F)(F)F`, the molecule was classed as inactive.

For the next experiment, the target named is human Epidermal Growth Factor Receptor (EGFR), EGFR (gene 1956) (UniProt P00533). The experiment is described as follows: NVS_ENZ_hEGFR: NovaScreen (NVS) Enzymatic Assay for human Epidermal Growth Factor Receptor (EGFR) (AID 2283151). The gist of the method: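 Cell-free kinase assay, fluorescence plus electrophoretic mobility shift separating substrate and product, read 1 hour after dosing; loss of signal vs DMSO. Duplicate screen at 25 uM, then concentration-response to 50 uM.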
Chain of human Epidermal Growth Factor Receptor (EGFR), EGFR (gene 1956) (P00533 whole entry, looked up): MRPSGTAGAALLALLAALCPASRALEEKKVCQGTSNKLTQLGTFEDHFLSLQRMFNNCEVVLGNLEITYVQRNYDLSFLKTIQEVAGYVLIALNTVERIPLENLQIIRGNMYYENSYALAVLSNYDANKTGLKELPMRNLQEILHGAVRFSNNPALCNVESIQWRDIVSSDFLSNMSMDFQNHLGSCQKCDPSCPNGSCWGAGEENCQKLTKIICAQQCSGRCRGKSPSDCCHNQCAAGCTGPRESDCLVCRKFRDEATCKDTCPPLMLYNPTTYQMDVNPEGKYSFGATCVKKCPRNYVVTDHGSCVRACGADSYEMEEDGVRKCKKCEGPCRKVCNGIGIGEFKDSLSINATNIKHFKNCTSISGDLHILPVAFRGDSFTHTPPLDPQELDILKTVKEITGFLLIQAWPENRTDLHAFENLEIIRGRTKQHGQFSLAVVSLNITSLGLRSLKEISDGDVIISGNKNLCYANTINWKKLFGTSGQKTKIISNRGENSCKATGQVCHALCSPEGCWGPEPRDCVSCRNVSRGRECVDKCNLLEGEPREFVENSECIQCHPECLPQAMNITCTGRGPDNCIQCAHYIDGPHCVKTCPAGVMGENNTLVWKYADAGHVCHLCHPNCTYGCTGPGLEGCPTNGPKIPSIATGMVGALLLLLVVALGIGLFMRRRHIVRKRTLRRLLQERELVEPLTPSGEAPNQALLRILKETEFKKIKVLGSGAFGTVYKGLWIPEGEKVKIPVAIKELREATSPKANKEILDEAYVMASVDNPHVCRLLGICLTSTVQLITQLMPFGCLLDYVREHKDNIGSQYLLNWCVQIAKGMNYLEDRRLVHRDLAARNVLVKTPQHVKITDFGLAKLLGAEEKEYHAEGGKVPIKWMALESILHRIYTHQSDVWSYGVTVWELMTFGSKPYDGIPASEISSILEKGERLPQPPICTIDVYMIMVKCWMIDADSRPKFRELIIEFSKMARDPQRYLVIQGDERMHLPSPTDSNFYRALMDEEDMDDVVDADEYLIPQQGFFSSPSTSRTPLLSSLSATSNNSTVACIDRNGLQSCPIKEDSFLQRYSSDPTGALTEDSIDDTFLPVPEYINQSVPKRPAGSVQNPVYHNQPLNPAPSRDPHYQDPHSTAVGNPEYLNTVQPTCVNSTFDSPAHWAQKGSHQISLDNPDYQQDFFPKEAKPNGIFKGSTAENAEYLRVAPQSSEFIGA
For `O=C(O)C(F)(F)C(F)(F)C(F)(F)C(F)(F)C(F)(F)C(F)(F)C(F)(F)C(F)(F)F`, the outcome was inactive.

Consider `O=C(O)C(F)(F)C(F)(F)C(F)(F)C(F)(F)C(F)(F)F`, for which the molecule was classed as inactive.

Consider `CC1=C2C[C@H]3[C@@H](CC=C4C[C@@H](O)CC[C@@]43C)[C@@H]2CC[C@]12O[C@@H]1C[C@H](C)CN[C@H]1[C@H]2C`, for which the molecule was classed as inactive.
